The panel holds about 83,000 compounds, 20% with a hit somewhere; the sample as a whole holds those more often.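 Single-dose data. Exposure time 48 hours. Values below 10 considered active.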 Unmarked numbers belong to inactive results. Calls of active or inactive are those of the source.
Legend:
Test in all cases: NCI-60 one-dose screen, 48 h (100 = growth as untreated, 0 = no growth, -100 = all killed)
Conditions in all cases: 10 µM unless noted
SK-MEL-2 melanoma = system: SK-MEL-2 melanoma
EKVX NSCLC = system: EKVX NSCLC
SN12C renal = system: SN12C renal
UO-31 renal = system: UO-31 renal
TK-10 renal = system: TK-10 renal
ACHN renal = system: ACHN renal
CAKI-1 renal = system: CAKI-1 renal
A498 renal = system: A498 renal
CCRF-CEM leukemia = system: CCRF-CEM leukemia
MOLT-4 leukemia = system: MOLT-4 leukemia

Row | Compound | growth (SK-MEL-2 melanoma) | growth (EKVX NSCLC) | growth (SN12C renal) | growth (UO-31 renal) | growth (TK-10 renal) | growth (ACHN renal) | growth (CAKI-1 renal) | growth (A498 renal) | growth (CCRF-CEM leukemia) | growth (MOLT-4 leukemia)
1 | O=C(CCl)Nc1ccc2c(Nc3cc(O)ccc3Cl)ncnc2c1 | -76.5% (active) | -53.8% (active) | -83.4% (active) | -92.9% (active) | -66.9% (active) | -98.3% (active) | -86.1% (active) | 56.2% | -5.44% (active) | -24.4% (active)
2 | CCN1C(=O)N(CC)C2C1NN=c1s/c(=C3\C(=O)N(CCc4ccccc4)c4ccccc43)c(=O)n12 (stereo not given) | 54.7% | 43.6% | 17.8% | 45.4% | 64.1% | 25.5% | 27.7% | -3.18% (active) | 5.65% (active) | 10.3%
3 | CCCCCCC(CCCC)COC(=O)c1ccc(Cl)cc1 (stereo not given) | 109% | 112% | 105% | 98% | 110% | 110% | 100% | 93.9% | 105% | 98.8%
4 | CC[C@H](CC[C@@H](C)[C@H]1CC[C@H]2[C@@H]3CC[C@@H]4CC(=O)/C(=C\c5ccncc5)C[C@]4(C)[C@H]3CC[C@]12C)C(C)C | 105% | 99.6% | 102% | 90.4% | 107% | 111% | 93.8% | 83% | 107% | 104%
5 | CC(C)c1ccc(-n2c(=S)[nH]c3sc4c(c3c2=O)CCC(=O)C4)cc1 | 91.4% | 47% | 50.8% | 46.9% | 106% | 82% | 74.2% | 112% | 18.2% | 75.7%
6 | CCN(CC)CCOc1ccc(Nc2ncc3cc(-c4ccc(O)cc4)c(=O)n(C)c3n2)cc1 | 97.7% | 74% | 39.9% | 10.5% | 81.2% | 26% | 26.4% | 69.4% | -8.41% (active) | 5.99% (active)
7 | Cc1c(Cl)cccc1C(=O)Nc1nc2c(s1)CN(C(=O)Nc1cccc(C(F)(F)F)c1)CC2 | 37.4% | 46% | 26% | 27.8% | 50.9% | 18.3% | 15.9% | -10.2% (active) | 16.7% | 15.9%
8 | COc1cccc(NC(=O)c2cccc(C3CCc4c(cc(OC)c(OC)c4OC)O3)c2)c1 (stereo not given) | 65.5% | 69.1% | 55.2% | 34.5% | 74.5% | 66.8% | 80.3% | 30.2% | 22.1% | 7.7% (active)
9 | CC(C)[C@@]12C[C@@H](OC(=O)COC(=O)c3ccccc3)[C@@](C)(O1)[C@@H]1CC[C@@H](C)[C@H]1[C@@H]2OC(=O)/C=C/c1ccccc1 | 103% | 81.8% | 31% | -78.1% (active) | 88.9% | -13.4% (active) | 5.14% (active) | -76.6% (active) | 87% | 80.8%
10 | COc1ccc(C(c2cc(OC)c(OC)c(OC)c2)N2CCCC2)cc1 (stereo not given) | 55.7% | 87.8% | 108% | 75.1% | 88.3% | 103% | 77.5% | 31.2% | 71.2% | 78.1%
11 | COc1ccc(C2C(C#N)=C(N)Oc3c2sc2c(Br)cccc32)cc1 (stereo not given) | 10.9% | 46.2% | 37.3% | 35.9% | 50.2% | 54% | 35.9% | 27% | 12.5% | 12.1%
12 | C[C@@H]1CC[C@@]2(OC1)O[C@H]1C[C@H]3[C@@H]4CC=C5C[C@@H](O[C@@H]6O[C@H](CO)[C@@H](O[C@@H]7O[C@@H](CO)[C@H](O)[C@H]7O)[C@H](O)[C@H]6O[C@@H]6O[C@@H](C)[C@H](O)[C@@H](O)[C@H]6O)CC[C@]5(C)[C@H]4CC[C@]3(C)[C@H]1[C@@H]2C | -87% (active) | -66.6% (active) | -97.4% (active) | -99.5% (active) | -81.2% (active) | -98.3% (active) | -93.4% (active) | -95.6% (active) | -74.2% (active) | -60% (active)
13 | O=C(N=Nc1c(O)[nH]c2ccccc12)Nc1ccc(Cl)cc1 | 99.7% | 86.5% | 97.1% | 69.2% | 101% | 80.5% | 89.2% | 77.6% | -8.91% (active) | 87.3%
14 | C=C1C(=O)O[C@H]2[C@H]1CC/C(Cn1cc(-c3cc(C(F)(F)F)cc(C(F)(F)F)c3)nn1)=C\CC[C@@]1(C)O[C@@H]21 | -84.1% (active) | -97.1% (active) | -77.5% (active) | -96.3% (active) | -99.4% (active) | -92.6% (active) | -95.3% (active) | -94.5% (active) | -32.9% (active) | -28.2% (active)
15 | CC1O[C@@H]2C[C@@](O)([C@H]1O)n1c3ccccc3c3c4c(c5c6ccccc6n2c5c31)C(=O)NC4=O (stereo not given in full) | 75.4% | 68.7% | 55.1% | 24.8% | 79.6% | 19.3% | 28% | 42.4% | 27.9% | 10.5%
16 | CS(=O)(=O)Nc1cc(-c2ccc3ncnc(Nc4ccc5c(cnn5Cc5cccnc5)c4)c3c2)cnc1Cl | 14% | 68.2% | 46.2% | 47.9% | 49% | 75.8% | 40.2% | 19.2% | 32.9% | 24.7%
17 | O=C(CSc1nc2ccc([N+](=O)[O-])cc2[nH]1)Nc1cccc([N+](=O)[O-])c1 | 49.2% | 48.8% | 49.6% | 33.4% | 69.5% | 62.5% | 41.2% | 31.7% | 40.8% | 43.6%
18 | COc1ccc(NC(=O)c2sc3nc(C)c(C(O)c4ccccc4)cc3c2N)cc1 (stereo not given) | 46.5% | 40.4% | 36.1% | 43.4% | 52.6% | 45.2% | 42.4% | -1.83% (active) | 7.85% (active) | 12.5%
19 | O=C(O)c1cccc(N/C=C/C(=O)c2cc3cc(Br)ccc3oc2=O)c1 | 119% | 102% | 94.1% | 74.9% | 119% | 102% | 86.3% | 92.5% | 101% | 113%
20 | CCCCCCCC/C=C\CCCCCCCCOc1ccc(CC(=O)NCC[N+](C)(C)C)cc1 | 101% | 87.8% | 50% | 92.8% | 24.6% | 60.8% | 44.6% | 68.9% | 54.6% | 75.1%
21 | CCCCc1oc2ccccc2c1C(=O)c1ccc(O)cc1 | 99.8% | 92.3% | 71.2% | 78.3% | 101% | 88.8% | 68.4% | 90.9% | 51.9% | 59.7%
22 | COc1cccc(C(=O)OCC(O)C(=O)NC23CC4CC(CC(C4)C2)C3)c1 (stereo not given) | 101% | 97.4% | 95.5% | 87.1% | 96.4% | 97.2% | 99.8% | 96.9% | 86.3% | 95.4%
23 | Cc1c(N2CN3C[C@H](C)N4CN(c5c(C)n(C)n(-c6ccccc6)c5=O)CN5C[C@@H](C)N(C2)C3C54)c(=O)n(-c2ccccc2)n1C (stereo not given in full) | 101% | 96.1% | 100% | 77.6% | 110% | 103% | 87.5% | 117% | 102% | -17.9% (active)
24 | COc1ccc2c(O)c(/C=C3\N=Nc4ccccc43)oc2c1C[C@H]1CCNC[C@H]1F | 83.1% | 40% | 45.2% | 45.3% | 65.4% | 42.8% | 31% | 39.9% | 47.9% | 24.2%
25 | C/C(=C(/c1ccc(Cl)cc1)c1ccc(OCCCN(C)C)cc1)c1ccc(Cl)cc1 | 98.5% | 98.4% | 93.9% | 72.7% | 103% | 104% | 87.3% | 94.8% | 73.3% | 71.7%

— PubChem BioAssay (NCI)
